Data: PubChem BioAssay (EPA / NIEHS)
Activity calls are given as the source filed them. Rule for the calls: active = hit-call score of the fitted dose curve at least 0.9, where 1 is the maximum; inactive = score below 0.9.

test: BSK_LPS_PGE2: BioMAP Diversity Plus: LPS Assay for Prostaglandin E2 (PGE2) Biomarker Activity (AID 2283082); details: primary human HUVEC with PBMC; actives raise or lower the signal
Procedure: BSK_LPS is a cell-based, multiplexed-readout assay that uses umbilical vein endothelium and peripheral blood mononuclear cells, a human vascular primary cell co-culture, with measurements taken at 24 hours after chemical dosing in a 96-well plate.BSK_LPS_PGE2 is an assay component measured in the BSK_LPS assay. It measures PGE2 antibody related to regulation of gene expression using ELISA technology.Data from the assay component BSK_LPS_PGE2 was analyzed into 1 assay endpoint. This assay endpoint, BSK_LPS_PGE2, was analyzed with bidirectional fitting relative to DMSO as the negative control and baseline of activity. Using a type of binding reporter, gain or loss-of-signal activity can be used to understand changes in the signaling as they relate to the gene PTGER2. Furthermore, this assay endpoint can be referred to as a primary readout, because this assay has produced multiple assay endpoints where this one serves a signaling function. To generalize the intended target to other relatable targets, this assay endpoint is annotated to the gpcr intended target family, where the subfamily is rhodopsin-like receptor.
The levels of cell surface (or secreted, indicated by the prefix "s") biomarker endpoints were measured by ELISA. Overt cytotoxicity to cells in confluent adherent cultures (all systems other than the BT system) was assessed by measuring total protein levels using sulforhodamine B (SRB) staining in parallel cultures at the time of biomarker measurements, indicated as SRB endpoints. For proliferation assays for adherent cell types, individual cell types are cultured at sub-confluence and relative cell numbers quantified by SRB staining at time points optimized for each system (48 h: 3C and CASM3C systems; 72 h: BT and HDF3CGF systems; 96 h: SAg system). SRB was performed by staining cells with 0.1% SRB after fixation with 10% TCA and reading wells at 560 nm.Viability and proliferation of PBMC (T cells) was quantified by Alamar Blue reduction for the SAg and BT systems. For PBMC viability (referred to as PBMC Cytotoxicity within the assay endpoint names), cells were plated (75,000/well in a 96-well plate) and then chemical samples added for 1 h before addition of activators, SEB and TSST-1 (20 ng/mL final concentration each). Cells were incubated for 90 h. Then, Alamar Blue (20 uL/well) (Invitrogen, Cat DAL1100) was added for 6 h, and the plates were read with a fluorescence microplate reader at 546/580 nm (excitation/emission). For PBMC proliferation, cells were plated and activated as above but incubated for only 16 h prior to addition of Alamar Blue. Plates were read after 6 h.

Structure (SMILES)	outcome	AC50
CCOC(=O)C(C)(C)Oc1ccc(Cl)cc1	inactive	
CN[C@H]1CC[C@@H](c2ccc(Cl)c(Cl)c2)c2ccc(S(N)(=O)=O)cc21	inactive	
CCCc1cc(=O)[nH]c(=S)[nH]1	inactive	
OC[C@@H](O)[C@@H](O)[C@H](O)[C@H](O)CO	inactive	
COCCOCCOC	inactive	
Cc1ccc(C)c(O)c1C		0.795 µM (active)
CC1(C)CC(N=C=O)CC(C)(CN=C=O)C1 (stereo not given)	inactive	
Nc1ccc2c(c1)C(=O)c1ccccc1C2=O		3.36 µM (active)
Cc1cccc([N+](=O)[O-])c1C	inactive	
CN1CCN(Cc2cc(-c3ccc4[nH]c(=O)oc4c3)co2)[C@@H](c2ccc(F)cc2)C1	inactive	
CC(C)(C)c1cc(O)c(C(C)(C)C)cc1O		9.44 µM (active)
CC(=O)OC/C=C(\C)CCC=C(C)C	inactive	
CN1CCCC1=O	inactive	
O=C(N[C@@H](Cc1ccccc1)[C@@H](O)C(=O)N1C[C@@H](O)[C@@H](O)C1)c1cc2cc(Cl)ccc2[nH]1	inactive	
CC1=C(/C=C/C(C)=C/C=C/C(C)=C/CO)C(C)(C)CCC1		0.574 µM (active)
CCc1c(C(=O)NN2CCCCC2)nn(-c2ccc(Cl)cc2Cl)c1-c1ccc(Br)cc1		15.3 µM (active)
O=c1c(O)c(-c2ccc(O)c(O)c2)oc2cc(O)cc(O)c12		32.8 µM (active)
c1cc(-c2ccncc2)ccn1	inactive	
CCCCc1ccc2c(n1)[C@@H](c1ccc(OC)cc1C[C@H](C)C(=O)O)[C@H](C(=O)O)[C@H]2c1ccc2c(c1)OCO2	inactive	
COc1ccc2c(c1)c(CC(=O)O)c(C)n2C(=O)c1ccc(Cl)cc1		0.148 µM (active)

Structure (SMILES)	outcome	AC50
Cc1ccc(Cl)cc1	inactive	
CCCCOC(=O)CCCCCCCCC(=O)OCCCC	inactive	
CCCCCCCC=O	inactive	
O=C(O)CCCCC(=O)O	inactive	
Cc1cccc(Nc2cc(Cl)nc(SCC(=O)O)n2)c1C	inactive	
Oc1ccc2ccccc2c1N=Nc1ccccc1		2.4 µM (active)
O=c1[nH]cc(F)c(=O)[nH]1	inactive	
Cc1ccc(N(C)C)cc1	inactive	
C1CCC(SSC2CCCCC2)CC1	inactive	
Clc1cc(Cl)c(Cl)cc1Cl	inactive	
COc1ccc(S(=O)(=O)N2C(=O)[C@@](c3ccccc3OC)(N3C[C@H](O)C[C@H]3C(=O)N(C)C)c3cc(Cl)ccc32)c(OC)c1	inactive	
Cc1nc(-c2ccc3c(c2)CCN(CCC2CCC(NC(=O)/C=C/c4ccc(F)cc4)CC2)CC3)no1 (stereo not given)		1.45 µM (active)
CCOc1ccc2c(c1)C(C)=CC(C)(C)N2		4.6 µM (active)
C=CCc1ccc(O)c(OC)c1		0.542 µM (active)
C[Si]1(C)O[Si](C)(C)O[Si](C)(C)O[Si](C)(C)O1	inactive	
COC(=O)c1ccc(O)cc1		1.34 µM (active)
NCCO	inactive	
CCNc1cccc(C)c1	inactive	
CCCCCCCCCCCC(=O)OC	inactive	
CC=Cc1ccc(O)c(OC)c1		6.95 µM (active)
